From paper PMC4552634, “A New Set of Chemical Starting Points with Plasmodium falciparum Transmission-Blocking Potential for Antimalarial Drug Discovery” (PLoS ONE, 2015)
In all, about 13,000 compounds went through this assay and about 3,200 (25%) showed an effect of 50% or more. The list shows a part of the results.

Test system: P. falciparum stage V gametocytes
Set-up: BacTiter-Glo ATP luminescence viability of purified stage V gametocytes in 384-well plates, per cent inhibition versus DMSO
Conditions: 48 h, 5 µM; inhibitor

In order of falling “% Inhibition” value:
1. COc1ccccc1C1CCN(C2CCC(NC(=O)c3ccc4nc(-c5ccc(C)cc5)[nH]c4c3)CC2)CC1 (stereo not drawn) [TCMDC-133556]  115.6%
2. COc1ccc(-c2cccc(NC(=O)c3cccc(Cl)c3)c2)cc1CN(C)CCN(C)C [TCMDC-132616]  105.4%
3. O=c1cc(NCCC(CNCCc2ccccc2)NCc2cc(Br)cc(Br)c2)[nH]c2ccccc12 (stereo not drawn) [TCMDC-140344]  98.47%
4. COc1ccc(-c2ccc(NC(=O)c3ccc(Cl)cc3)cc2)cc1CN(C)CCO [TCMDC-132513]  86.93%
5. COc1ccc(-c2ccc(NC(=O)c3cccc(Cl)c3)cc2)cc1CN(C)CCO [TCMDC-132527]  86.37%
6. Cc1ccc(N/C(N)=N/c2ncccc2OCc2c(F)cccc2Cl)cc1 [TCMDC-138944]  83.96%
7. CN(C)Cc1ccc2cc(NC(=O)c3ccc(-c4ccc(Cl)cc4)cc3)ccc2c1 [TCMDC-134694]  77.36%
8. COc1ccc(C(=O)Nc2ccc(-c3nc4ccc(C)cc4[nH]3)cc2)cc1OC [TCMDC-124358]  77.27%
9. O=C(c1cccc(COc2ccc3c(c2)CCN(C2CCCC2)CC3)c1)N1CCN(c2ccncc2)CC1 [TCMDC-134128]  76.76%
10. N#Cc1cccc(C(=O)Nc2ccc(-c3nc4ccccc4[nH]3)cc2)c1 [TCMDC-124812]  70.91%
11. Cc1ccc(Nc2nnc(SCC(=O)Nc3ccc(CN4CCCC4)cc3)s2)cc1 [TCMDC-125043]  65.4%
12. Cc1cc(C(=O)Nc2ccc(-c3nc4ccccc4[nH]3)cc2)ccc1[N+](=O)[O-] [TCMDC-123604]  62.44%
13. O=c1cc(NCCC(CNCc2ccoc2)NCc2cc(Br)cc(Br)c2)[nH]c2ccccc12 (stereo not drawn) [TCMDC-140343]  58.98%
14. Cc1cc(I)ccc1Nc1nc2nonc2nc1Nc1ccc(I)cc1C [TCMDC-124083]  56.47%
15. COc1ccc2c(CCNc3nc(SC)ncc3C(=O)NCCc3ccc(F)cc3)c[nH]c2c1 [TCMDC-136796]  55%
16. COc1cc(C(=O)Nc2ccc(-c3nc4ccccc4[nH]3)cc2)cc(OC)c1OC [TCMDC-125796]  51.37%
17. COc1ccc(-c2ccc(NC(=O)c3ccc(Cl)cc3)cc2)cc1CN(C)CCN(C)C [TCMDC-132511]  46.96%
18. CS(=O)(=O)c1cc2c(Nc3ccc(N4CCOCC4)cc3)c(C(N)=O)cnc2cc1Br.Cl [TCMDC-135826]  40.37%
19. COc1ccc(-c2ccc(NC(=O)c3cccc(Cl)c3)cc2)cc1CNC(C)C [TCMDC-132524]  39.19%
20. COc1ccc(NC(=O)CCNc2ccnc(NCCc3ccc(F)cc3)n2)cc1 [TCMDC-134823]  38.74%
21. O=C(Nc1ccncc1)Nc1ccc2c(c1)CCN(C1CCC1)CC2 [TCMDC-135949]  33.65%
22. COc1ccc(-c2ccc(NC(=O)c3ccc(C#N)cc3)cc2)cc1CN(C)CCO [TCMDC-132521]  28.66%
23. CCOc1cccc(C(=O)Nc2ccc(-c3nc4ccccc4[nH]3)cc2)c1 [TCMDC-123752]  24.98%
24. COc1ccc(NC(=O)[C@H](CC(C)C)Nc2ccnc(NCCc3ccc(F)cc3)n2)cc1 [TCMDC-134826]  23.86%
25. Nc1nc(N)c2c(ccc3c2cnn3Cc2cccnc2)n1 [TCMDC-131932]  23.15%
26. O=S(=O)(ON=C1CCc2ccccc21)c1ccc(Cl)cc1 [TCMDC-125427]  20.26%
27. Cn1c(=O)c2nc(-c3ccc(Cl)cc3)nnc2n(CCCC#N)c1=O [TCMDC-138537]  18.59%
28. Cc1cccc(Nc2nc3nonc3nc2Nc2cccc(Cl)c2Cl)c1C [TCMDC-125806]  15.39%
29. COc1ccc(-c2ccc(NC(=O)c3cccc(Cl)c3)cc2)cc1CN(C)CCN(C)C [TCMDC-133335]  14.93%
30. Oc1ccc(CCNc2nc(NCc3ccccc3-c3ccc(F)cc3)nc(N3CCNCC3)n2)cc1 [TCMDC-133783]  11.92%
31. O=C(CSc1nccn1Cc1ccco1)Nc1cc(C(F)(F)F)ccc1Cl [TCMDC-125134]  10.58%
32. COc1ccc2nccc([C@@H](O)CN3CCC(NCc4ccc5scnc5c4)CC3)c2c1 [TCMDC-141081]  9.68%
33. COc1ccc(Cl)cc1C(=O)Nc1ccc(-c2nc3ccccc3[nH]2)cc1 [TCMDC-125808]  9.6%
34. COC(=O)c1ccc(CC(C)NCC(O)c2cc(Cl)c(N)c(Cl)c2)cc1 (stereo not drawn) [TCMDC-131421]  9.503%
35. Cn1nccc1C(=O)NCCNCc1cccc(-c2ccc(-c3nc4cc(C(F)(F)F)ccc4[nH]3)s2)c1.O=C(O)C(F)(F)F [TCMDC-133010]  8.568%
36. CS(=O)(=O)Cc1ccc(Nc2nccc(NC3CCN(c4nccc(C(F)(F)F)n4)CC3)n2)cc1 [TCMDC-134397]  7.117%
37. COc1cccc(C(=O)Nc2ccc(-c3nc4ccccc4[nH]3)cc2)c1 [TCMDC-124429]  5.991%
38. CCOc1cc(C)ccc1C1CCN(CCCCNC(=O)c2cnc(-c3ccc(C(F)(F)F)cc3)[nH]2)CC1 [TCMDC-138581]  5.476%
39. CN(C)Cc1ccc2cc(NC(=O)c3ccc(-c4ccc(Cl)cc4)cc3)ccc2n1 [TCMDC-134644]  5.45%
40. Cc1ccc(-c2nc3ccc(C(=O)NC4CCN(Cc5ccccc5)CC4)cc3[nH]2)cc1 [TCMDC-133073]  5.058%
41. CN(C)Cc1ccc(-c2cccc(NC(=O)c3ccc(Cl)cc3)c2)cc1 [TCMDC-132632]  4.982%
42. CCOc1ccc(/C=C/C(=O)Nc2cccc3c2CCN(C)C3)cc1 [TCMDC-139243]  3.869%
43. Cc1cc(C(=O)CN2C(=O)NC3(CCCc4ccccc43)C2=O)c(C)n1Cc1ccco1 (stereo not drawn) [TCMDC-124502]  2.781%
44. O=C(Nc1ccc(-c2nc3ccccc3[nH]2)cc1)c1ccc(Cl)c([N+](=O)[O-])c1 [TCMDC-125730]  2.294%
45. O=C(Nc1ccc2c(c1)CCC2)c1cccc(N2CCN(c3ccncc3)CC2)c1 [TCMDC-135125]  2.245%
46. COc1ccc2nccc([C@@H](O)CN3CCC(NC(=O)COc4nc(SCc5ccc(F)cc5)nc5c4CCC5)CC3)c2c1 [TCMDC-141132]  -0.4192%
47. Clc1ccccc1OCc1ccccn1 [TCMDC-125865]  -0.5645%
48. Cc1ccc(-c2nc3ccc(C(=O)NC4CCC(N5CCCc6ccc(C#N)cc6C5)CC4)cc3[nH]2)cc1 (stereo not drawn) [TCMDC-133551]  -1.563%
49. Cc1c(CNCCCNc2cc(=O)c3ccccc3[nH]2)sc(C(F)=C(F)F)c1Br [TCMDC-141189]  -2.633%
50. COc1cc(C(=O)Nc2cccc(-c3nc4ccccc4[nH]3)c2)cc(OC)c1OC [TCMDC-125848]  -4.164%
51. Cc1ccc(NC(=O)c2ccc(Cl)c(Cl)c2)cc1-c1ccc(C(=O)Nc2ccncc2)cc1 [TCMDC-133696]  -4.564%
52. COc1ccc(-c2cccc(NC(=O)c3ccc(Cl)cc3)c2)cc1CN(C)CCN(C)C [TCMDC-132605]  -10.06%
53. CCCc1cccc(OC)c1OCCCON1C(N)=NC(N)=NC1(C)C [TCMDC-131338]  -11.7%
54. CCOc1ccc(C(=O)Nc2ccc(-c3nc4ccccc4[nH]3)cc2)cc1[N+](=O)[O-] [TCMDC-125221]  -12.2%
55. Cc1ccc(NC(=O)c2ccc(CN3CCCN(Cc4cccc(O)c4)CC3)cc2)cc1 [TCMDC-136398]  -12.68%
56. O=C(Nc1ccc(-c2nc3ccc(NC(=O)c4ccc(Br)cc4)cc3[nH]2)cc1)c1ccc(Br)cc1 [TCMDC-124212]  -13.35%
57. Nc1ncc(-c2ccc(F)c(Cl)c2)c(N)n1 [TCMDC-137296]  -16.29%
58. Cc1ccc(F)c(NC(=O)c2c(-c3c(F)cccc3Cl)noc2C)c1 [TCMDC-125643]  -20.89%
59. CCNCc1ccc(-c2cc3ncnc(Nc4ccc(OCc5cccc(F)c5)c(Cl)c4)c3s2)[nH]1 [TCMDC-135542]  -36.05%
60. CC(CN(C)C)C(=O)Nc1cccc(-c2ccc(-c3nc4ccccc4[nH]3)s2)c1 (stereo not drawn) [TCMDC-137102]  -38.48%
61. O=C(/C=C/c1ccc(Cl)c(Cl)c1)NCCCCCN1CCCN(C(=O)Nc2cccc(F)c2)CC1 [TCMDC-135745]  -38.92%
62. COc1ccccc1C1CCN(C2CCC(NC(=O)/C=C/c3ccc(C(F)(F)F)cc3F)CC2)CC1 (stereo not drawn) [TCMDC-133486]  -41.82%
63. CCOc1cc(C(=O)Nc2ccc(-c3nc4ccccc4[nH]3)cc2)cc(OCC)c1OCC [TCMDC-125676]  -48.5%
64. C=CCCCNCC(NCCCNc1cc(=O)c2ccccc2[nH]1)c1cc(Br)cc(Br)c1 (stereo not drawn) [TCMDC-140371]  -52.81%
65. COC(=O)C1=CNC=C(C(=O)OC)C1c1ccc(Cl)c([N+](=O)[O-])c1 [TCMDC-125154]  -60.53%
66. Cc1ccc(NC(=O)c2ccc(CN3CCCN(CC4CCCCC4)CC3)cc2)cc1 [TCMDC-136397]  -64.33%
67. O=c1cc(NCCCNC(CNCCc2ccccc2)c2cc(Br)cc(Br)c2)[nH]c2ccccc12 (stereo not drawn) [TCMDC-140370]  -71.22%
68. O=c1cc(NCCCCNCc2ccc(Br)c(Br)c2)[nH]c2ccccc12 [TCMDC-139308]  -72.79%
69. O=c1cc(NCCCCNCc2cccc(Br)c2)[nH]c2ccccc12 [TCMDC-139312]  -82.6%
